# Reference: PubChem BioAssay (NCI)
# The panel holds about 83,000 compounds, 20% with a hit somewhere; the sample as a whole holds those more often.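 Values shown are percent growth following 48 h exposure of cells in 96-well plates to a single concentration of compound; below 10 was considered active.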 Values without a mark were called inactive. The source made the active and inactive calls.
# Tests used:
# Experiment in all cases: NCI-60 one-dose screen, 48 h (100 = growth as untreated, 0 = no growth, -100 = all killed)
# Details in all cases: 10 µM unless noted
# [1] = tested on: DU-145 prostate
# [2] = tested on: K-562 leukemia
# [3] = tested on: MALME-3M melanoma
# [4] = tested on: MDA-MB-231 breast
# [5] = tested on: RXF 393 renal
# [6] = tested on: SF-268 CNS
# [7] = tested on: SF-295 CNS
# [8] = tested on: SF-539 CNS
# [9] = tested on: UACC-257 melanoma
# [10] = tested on: M14 melanoma
Compound,growth [1],growth [2],growth [3],growth [4],growth [5],growth [6],growth [7],growth [8],growth [9],growth [10]
CC(=O)N1N=C(c2ccc(Nc3nc(Nc4ccccc4)nc(Nc4ccccc4)n3)cc2)CC1c1cccc([N+](=O)[O-])c1 (stereo not given),102%,80.8%,136%,73.7%,-0.925% (active),109%,104%,89.8%,92.3%,94.8%
[O-]/[N+](=C\c1ccc(-n2cc(Cc3ccccc3Cc3cn(-c4ccc(/C=[N+](/[O-])c5ccccc5)cc4)nn3)nn2)cc1)c1ccccc1,106%,86.6%,102%,103%,116%,92.8%,99.5%,92.2%,108%,101%
O=C(CSc1nc2ccc([N+](=O)[O-])cc2[nH]1)Nc1ccc([N+](=O)[O-])cc1,31.6%,14.3%,1.83% (active),33.3%,29%,27%,21.2%,41.5%,9.35% (active),24.5%
Cc1cn(-c2cc(NC(=O)c3cncc(C#Cc4cnc(N)c5ncccc45)c3)cc(C(F)(F)F)c2)cn1,93.7%,5.81% (active),23.8%,47.1%,59.6%,67.2%,91%,72.3%,62.5%,29.8%
C#COc1cccc(Nc2c(C#N)cnc3ncc(NC(=O)CCl)cc23)c1,33.2% [6.25 µM],6.93% [6.25 µM] (active),76.9% [6.25 µM],20.9% [6.25 µM],54% [6.25 µM],6.32% [6.25 µM] (active),42.1% [6.25 µM],-7.95% [6.25 µM] (active),47.1% [6.25 µM],41.2% [6.25 µM]
CC(=O)N1N=C(c2ccc(Nc3nc(Nc4ccccc4)nc(Nc4ccccc4)n3)cc2)CC1c1ccccc1 (stereo not given),97.6%,68.9%,78.7%,71.7%,137%,89.2%,85.6%,88.8%,113%,84.6%
COCCOc1cc2ncnc(N3CCN(c4ncc(S(=O)(=O)N5CCCCC5)cn4)CC3)c2cc1OCCOC,102%,96.3%,93.8%,106%,110%,93.3%,99.6%,107%,101%,97.8%
CC(C)c1ccc(C(=O)Nc2nc3ccc(O)c(CN(C)C)c3s2)cc1,63.1%,1.54% (active),71.4%,44.8%,97.4%,87.2%,96.3%,69%,50.9%,26.8%
CCCCCCC12CCC(=O)N1CCc1cncn12 (stereo not given),109%,100%,120%,110%,92.4%,120%,105%,106%,101%,113%
COCCn1cc(-c2csc(-c3cn(C)c4ccc(Br)cc34)n2)c2cccnc21,62.5%,-9.15% (active),96.6%,42.9%,68.8%,64.8%,33.9%,70.1%,63.7%,42.9%
COC(=O)c1c(C)c2n(c1C)C(=O)C(c1ccccc1)=C2,97.9%,74.8%,82.1%,60.5%,82.3%,103%,79.9%,87.6%,18.1%,86.3%
Nc1n[nH]c2cccc(C#Cc3cccc(NC(=O)c4cc(F)cc(C(F)(F)F)c4)c3)c12,97.9%,9.27% (active),53%,48.1%,62.8%,73.6%,81.3%,44%,88.5%,41.9%
c1ccc(-c2oc(-c3ccccc3)c(CN3CCCCC3)c2CN2CCCCC2)cc1,57.7%,7.49% (active),-12.5% (active),29.6%,2.14% (active),57.9%,37.3%,46.7%,15.8%,1.67% (active)
COc1cc(NS(=O)(=O)c2ccc(-c3cnc(C4CC4)o3)cc2)ccc1F,23%,12.2%,55.8%,24.2%,12.4%,55.7%,15.6%,1.5% (active),69%,19%
C=C1CC[C@@H]2[C@](C)(COC(C)=O)[C@H](OC(C)=O)CC[C@@]2(C)[C@@H]1CC(Nc1ccc(S(=O)(=O)Nc2ncccn2)cc1)C1=CCOC1=O (stereo not given in full),14.9%,4.6% (active),-4.93% (active),-1.01% (active),-70% (active),18.3%,68%,-69% (active),16.6%,4.76% (active)
COc1cc2nc3cc([N+](=O)[O-])ccc3c(NCCNCC(C)O)c2cc1OC (stereo not given),-7.42% (active),0.179% (active),-74.1% (active),-39.5% (active),-56% (active),-15.4% (active),17.1%,-21.6% (active),-56% (active),-66.1% (active)
Cn1ccnc1C(=O)/C=C/c1ccc(CC(=O)Nc2cc(C(F)(F)F)cc(C(F)(F)F)c2)cc1,73.4%,61.6%,77.9%,78.1%,56.2%,64.9%,84.3%,67.1%,72.8%,80.5%
Cc1c2cnccc2c(C)c2c1c1cc(C#N)ccc1n2C,3.34% (active),-8.24% (active),-77.4% (active),-23.5% (active),-85.1% (active),-8.27% (active),-11.7% (active),-61.7% (active),-29% (active),-83.3% (active)
COc1ccc(/C=C/C(=O)c2cccc(OCCCCOc3cccc(C(=O)/C=C/c4ccc(OC)c(OC)c4)c3)c2)cc1OC,83.3%,50.7%,77.7%,87.7%,79.1%,76.2%,47%,87.7%,57.1%,78.6%
O=C(CN1C(=O)NC2NC(=O)NC21)N/N=C/c1ccccc1[N+](=O)[O-] (stereo not given),113%,104%,107%,114%,118%,107%,105%,95.2%,116%,102%
CCC(=C(c1ccc(OCCN2CCCCC2)cc1)c1ccc(OCCN2CCCCC2)cc1)c1ccc(Cl)cc1,-89.8% (active),-37% (active),-83.4% (active),-90.1% (active),-81.4% (active),-72.1% (active),-89.7% (active),-97.3% (active),-76.9% (active),-83.1% (active)
O=C(Nc1cccc(-c2ccc(Cl)c(C(F)(F)F)c2)c1)C1CCN(Cc2cccc3cccnc23)CC1,10.8%,-6.99% (active),-75.6% (active),-24.1% (active),8.93% (active),40.1%,-43.9% (active),-88.7% (active),19.8%,-68.5% (active)
CCCC/C=C/[C@@H]1C[C@H]1CCO,116%,103%,93.6%,99.2%,108%,104%,98.2%,103%,91.5%,98.9%
CCCCCOC(=O)c1c(C)[nH]c(/C=C2\N=C(c3ccc[nH]3)C=C2OC)c1C,27.4%,-6.07% (active),-61.3% (active),-48.5% (active),-47.3% (active),14.9%,-37.2% (active),-41.6% (active),-20.1% (active),-70.4% (active)
O=C(O)CCN1C(=O)/C(=C/C(Cl)=C/c2ccccc2)SC1=S,22.2%,14.5%,36.1%,49.9%,-10.2% (active),26.5%,51.5%,10.2%,33.3%,10.3%
N#Cc1nc(-c2ccccc2)oc1S(=O)(=O)N1CCN(c2ccccc2)CC1,107%,34.9%,90.1%,105%,114%,107%,105%,100%,92.7%,81.1%
CCN(CC)Cc1cc(C=C2C(=O)NC(=S)NC2=O)cc(OC)c1O,111%,117%,111%,103%,115%,101%,102%,101%,106%,108%
